Most compounds without a hit are left out; they make up all but 7% or so of the library.
HP1b chromo inh: HTS for Inhibitors of HP1-beta Chromodomain Interactions with Methylated Histone Tails | 390,000 tested, 0.56% active | Chromobox protein homolog 1 (Homo sapiens), P83916 | Potency, µM (top dose mostly 114 µM), usual class: inhibitors | AID 540317, 2011 | AlphaScreen HP1-beta / biotin-H3K9me3 peptide binding; further: nearly all actives have a fitted effect of over 70% in size
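Compound inhibition of the preformed complex between 50 nM HP1-beta and 50 nM biotinylated H3K9me3 peptide was read by AlphaScreen. Buffer was PBS pH 7.4 with 0.01% Tween-20. Incubations ran 30 min at room temperature, with 10 ug/mL donor/acceptor beads.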
PI5P4K alpha inh: qHTS for Inhibitors of phosphatidylinositol 5-phosphate 4-kinase (PI5P4K) | Phosphatidylinositol 5-phosphate 4-kinase type-2 alpha (Homo sapiens), P48426 | PI5P4Kalpha enzyme, ADP-Glo luminescence, 60 min; active compounds read low | max response, % | 330,000 tested, 1.2% active | AID 652105, 2013; active means max response of -50% or lower; inconclusive means between -30% and -50%; inactive means -30% or higher; further: value at the top dose of about 77 µM
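Luminescence from ADP-Glo served as readout of PI5P4Kalpha activity in a qHTS format. Reaction: enzyme, substrate, compound, ATP at 5 microM final, 60 min at RT.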
BAZ2B inh: qHTS Assay for Inhibitors of BAZ2B; Bromodomain adjacent to zinc finger domain protein 2B (Homo sapiens), Q9UIF8; AlphaScreen BAZ2B-H3K14Ac peptide displacement; Potency, µM (highest dose often 114 µM), usual class: inhibitors; 360,000 tested, 4.4% active; AID 504333, 2011; further: nearly all actives have a fitted effect of over 60% in size
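Multi-concentration screen (max 110 uM) measuring displacement of acetylated histone H3 peptide from BAZ2B by AlphaScreen, using 50 nM protein, 50 nM peptide and 10 ug/mL streptavidin donor plus Ni-chelate acceptor beads.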
PLK1 PBD block: qHTS for Inhibitors of PLK1-PDB (polo-like kinase 1 - polo-box domain): Primary Screen; Serine/threonine-protein kinase PLK1 (Homo sapiens), P53350; Plk1 PBD binding of FITC phosphopeptide, fluorescence polarization; Potency, µM, hits mostly inhibitors; 360,000 tested, 2.8% active; AID 720504, 2013; further: series mostly up to about 57 µM; nearly all actives have a fitted effect of over 65% in size
KAT2A inh: qHTS Assay for Inhibitors of GCN5L2. Potency, µM (series often up to 58.9 µM), usual class: inhibitors. GCN5L2 HAT assay, ThioGlo1 CoA-SH fluorescence. 390,000 tested, 0.21% active. Histone acetyltransferase KAT2A (Homo sapiens), Q92830
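GCN5L2 (20 nM) in 50mM HEPES pH 7.5, 0.1mM EDTA, 0.01% Tween-20 preincubated 15 min with compounds at room temperature. Reaction started with H3(1-25) 75uM, acetyl-CoA 70uM, ThioGlo1 50uM; CoA-thiol fluorescence (Ex340/Em540) read at 0 and 20 min.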
JMJD2A Tudor inh: qHTS Assay for Inhibitors of JMJD2A-Tudor Domain; Lysine-specific demethylase 4A (Homo sapiens), O75164; AlphaScreen JMJD2A-Tudor / H3K4me3 peptide binding; Potency, µM (highest dose often 114 µM), usual class: inhibitors; 390,000 tested, 4.4% active; AID 504339, 2011; further: nearly all actives have a fitted effect of over 50% in size
Target sequence (O75164 whole entry, looked up, the tested form may be a part): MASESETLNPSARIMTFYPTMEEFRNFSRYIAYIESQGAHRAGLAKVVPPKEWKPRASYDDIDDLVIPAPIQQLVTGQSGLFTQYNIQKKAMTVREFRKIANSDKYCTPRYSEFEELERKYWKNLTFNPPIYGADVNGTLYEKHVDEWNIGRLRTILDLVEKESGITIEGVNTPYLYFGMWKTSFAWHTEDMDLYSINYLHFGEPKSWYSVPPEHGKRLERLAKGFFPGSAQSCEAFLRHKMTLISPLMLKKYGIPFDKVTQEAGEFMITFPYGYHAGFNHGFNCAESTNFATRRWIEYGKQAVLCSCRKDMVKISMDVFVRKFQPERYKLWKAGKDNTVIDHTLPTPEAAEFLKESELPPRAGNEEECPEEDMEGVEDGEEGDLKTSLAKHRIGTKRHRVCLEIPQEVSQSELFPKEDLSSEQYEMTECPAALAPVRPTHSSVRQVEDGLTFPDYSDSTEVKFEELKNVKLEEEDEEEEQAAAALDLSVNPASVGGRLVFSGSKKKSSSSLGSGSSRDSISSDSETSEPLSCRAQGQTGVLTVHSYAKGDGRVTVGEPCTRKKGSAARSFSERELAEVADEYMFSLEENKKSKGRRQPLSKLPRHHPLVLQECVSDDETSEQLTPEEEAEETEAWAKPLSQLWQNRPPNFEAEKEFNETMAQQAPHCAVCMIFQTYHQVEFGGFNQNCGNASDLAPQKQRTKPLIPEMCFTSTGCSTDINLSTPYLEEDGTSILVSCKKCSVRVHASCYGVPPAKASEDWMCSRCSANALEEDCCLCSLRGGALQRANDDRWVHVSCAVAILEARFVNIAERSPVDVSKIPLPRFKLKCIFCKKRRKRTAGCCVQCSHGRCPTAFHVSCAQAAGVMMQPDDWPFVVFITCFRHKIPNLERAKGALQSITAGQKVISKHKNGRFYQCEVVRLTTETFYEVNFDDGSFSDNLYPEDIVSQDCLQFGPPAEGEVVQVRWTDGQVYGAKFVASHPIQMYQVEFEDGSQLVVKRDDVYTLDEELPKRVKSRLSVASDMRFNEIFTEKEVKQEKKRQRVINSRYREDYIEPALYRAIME
Hits are given with their value; ! = repeats disagree; [ ] = dose if it differs, or a comment. Unless noted, the call rests on the fitted dose curve; in most records, active means well fitted curve in the direction sought with a large enough effect; inconclusive means small, poorly fitted or top-dose-only effect, or another doubt; inactive means no such curve, though single readings can be large; an effect the other way counts as inactive or inconclusive.

Results for CC1(C2CC2)NC(=O)N(CC(=O)N2CCN(S(=O)(=O)c3ccc(F)c(F)c3)CC2)C1=O (configuration not stated) ?
HP1b chromo inh: inactive; PI5P4K alpha inh: inactive; BAZ2B inh: inactive; PLK1 PBD block: inactive; KAT2A inh: inactive; JMJD2A Tudor inh: inactive

What do the screens show for `CCN(CC)CCCC(C)NC(=O)c1c(NC(=O)c2ccccc2)sc2c1CCCC2` (configuration not stated)?
HP1b chromo inh: inactive; PI5P4K alpha inh: inactive; BAZ2B inh: inactive; PLK1 PBD block: inactive; KAT2A inh: inactive; JMJD2A Tudor inh: 44.7µM

Results for COc1ccc(CN(C)S(=O)(=O)c2nnc(NC(=O)C(C)C)s2)cc1OC ?
HP1b chromo inh: inactive; BAZ2B inh: inactive; KAT2A inh: inactive; JMJD2A Tudor inh: inactive

Results for COc1ccc(-n2c(=S)[nH]c3cc(C(=O)NCCCN4CCCC4=O)ccc3c2=O)c(OC)c1 ?
HP1b chromo inh: inactive; PI5P4K alpha inh: inactive; BAZ2B inh: inactive; PLK1 PBD block: inactive; KAT2A inh: inactive; JMJD2A Tudor inh: 14µM

How did Nc1c(C(=O)Nc2ccccc2)sc2nc3c(c(-c4ccco4)c12)CCC3 do in these assays?
HP1b chromo inh: inconclusive; PI5P4K alpha inh: inconclusive; BAZ2B inh: inactive; PLK1 PBD block: 3µM; KAT2A inh: inactive; JMJD2A Tudor inh: inconclusive

Results for CC1CCN(C(=O)CN2CCSc3ccccc32)CC1 ?
HP1b chromo inh: inactive; BAZ2B inh: inactive; KAT2A inh: inactive; JMJD2A Tudor inh: inactive

Results for CCc1ccccc1NC(=O)CSc1ncc(S(=O)(=O)c2ccccc2)c(N)n1 ?
HP1b chromo inh: inactive; BAZ2B inh: inactive; KAT2A inh: inactive; JMJD2A Tudor inh: inactive

What do the screens show for `O=C(Cn1c(-c2cccs2)cc2ccccc21)NCCCN1CCN(c2cccc(Cl)c2)CC1`?
HP1b chromo inh: inactive; BAZ2B inh: 25µM; KAT2A inh: inactive; JMJD2A Tudor inh: inconclusive

Results for CC1CCN(c2ccc(S(=O)(=O)N3CCC(C)CC3)cc2N)CC1 ?
HP1b chromo inh: inactive; PI5P4K alpha inh: inactive; BAZ2B inh: inactive; PLK1 PBD block: inactive; KAT2A inh: inactive; JMJD2A Tudor inh: inactive

Results for CCCC[C@@H]1C=C(C(=O)O)[C@H](c2ccc(C)cc2)N1S(=O)(=O)c1ccc(C)cc1 ?
HP1b chromo inh: inactive; PI5P4K alpha inh: inactive; PLK1 PBD block: inactive; KAT2A inh: inactive; JMJD2A Tudor inh: inactive

Results for COc1ccc(-n2c(-c3ccc(C)cc3)cc3c2CC(C)(C)CC3=O)c(OC)c1 ?
HP1b chromo inh: inconclusive; BAZ2B inh: 14.1µM; KAT2A inh: inactive; JMJD2A Tudor inh: 17.8µM

What do the screens show for `O=c1ccc(S(=O)(=O)N2CCCC2)cn1Cc1ccc(Cl)cc1Cl`?
HP1b chromo inh: inactive; PI5P4K alpha inh: inactive; BAZ2B inh: inactive; PLK1 PBD block: inactive; KAT2A inh: inactive; JMJD2A Tudor inh: inactive

Results for COc1ccc(-n2nc3cc(C)c(N)c(Br)c3n2)cc1 ?
HP1b chromo inh: inactive; PI5P4K alpha inh: inactive; BAZ2B inh: inactive; PLK1 PBD block: 3.8µM; KAT2A inh: inactive; JMJD2A Tudor inh: inactive[11.4 µM]

What do the screens show for `O=S(=O)(Nc1ccc(Cl)cn1)c1cccs1`?
HP1b chromo inh: inactive; PI5P4K alpha inh: inactive; BAZ2B inh: inactive; PLK1 PBD block: inactive; KAT2A inh: inactive; JMJD2A Tudor inh: inactive

What do the screens show for `CC(=O)/C(=N/Nc1ccccc1C)N1CCOCC1`?
HP1b chromo inh: inactive; PI5P4K alpha inh: inactive; BAZ2B inh: inactive; PLK1 PBD block: inactive; KAT2A inh: inactive; JMJD2A Tudor inh: 56µM

How did CC(=O)N(c1ccc2ccccc2c1)C1SC(=O)N(c2cccc(C)c2)C1=O (configuration not stated) do in these assays?
HP1b chromo inh: inactive; JMJD2A Tudor inh: inactive

What do the screens show for `CC1CC(C)(C)NC(=S)S1` (configuration not stated)?
HP1b chromo inh: inactive; PI5P4K alpha inh: inactive; BAZ2B inh: inactive; PLK1 PBD block: 24µM; KAT2A inh: inactive; JMJD2A Tudor inh: inactive

How did Cc1ccc(C(=O)NNC(=O)CSc2nnc3c(n2)[nH]c2ccc(F)cc23)cc1 do in these assays?
HP1b chromo inh: inactive; BAZ2B inh: inconclusive; PLK1 PBD block: inconclusive; KAT2A inh: inconclusive; JMJD2A Tudor inh: 20µM

What do the screens show for `COC(=O)c1ccc(NC(=O)c2cccc(C)c2[N+](=O)[O-])cc1`?
HP1b chromo inh: inactive; PI5P4K alpha inh: inactive; BAZ2B inh: inactive; PLK1 PBD block: inactive; KAT2A inh: inactive; JMJD2A Tudor inh: inactive

How did Cc1ccc2nc(/C(C#N)=C\c3cc(O)ccc3[N+](=O)[O-])[nH]c2c1 do in these assays?
HP1b chromo inh: inactive; PI5P4K alpha inh: inconclusive; BAZ2B inh: inconclusive; PLK1 PBD block: 24µM; KAT2A inh: inactive; JMJD2A Tudor inh: inactive[11.4 µM]

Results for CCn1cc(C(=O)O)c(=O)c2cc(F)c(N3CCN(C(=S)NC(=O)c4ccc(Br)cc4)CC3)cc21 ?
HP1b chromo inh: inactive; PI5P4K alpha inh: inactive; BAZ2B inh: 32µM; PLK1 PBD block: inconclusive; KAT2A inh: inactive; JMJD2A Tudor inh: inactive[11.4 µM]

What do the screens show for `Cn1nnnc1N=N/C(=N/Nc1ccccc1)c1ccccc1`?
HP1b chromo inh: 28µM; PI5P4K alpha inh: inactive; BAZ2B inh: 1.3µM; PLK1 PBD block: inactive; KAT2A inh: inactive; JMJD2A Tudor inh: 1.6µM

Results for CCOC(=O)c1[nH]cnc1N=Nc1c(O)ccc2ccccc12 ?
HP1b chromo inh: inactive; PI5P4K alpha inh: inactive; BAZ2B inh: 11µM; PLK1 PBD block: inactive; KAT2A inh: inactive; JMJD2A Tudor inh: 79µM

Results for COc1ccc2[nH]cc(C(=O)CNc3nc(C)cs3)c2c1 ?
HP1b chromo inh: inactive; PI5P4K alpha inh: inactive; BAZ2B inh: 50µM; PLK1 PBD block: inactive; KAT2A inh: inactive; JMJD2A Tudor inh: inactive[11.4 µM]

How did Cc1ccc(NCc2n[nH]c(=S)n2-c2ccccc2)c(C)c1 do in these assays?
HP1b chromo inh: inactive; PI5P4K alpha inh: inactive; BAZ2B inh: inconclusive; PLK1 PBD block: inactive; KAT2A inh: inactive; JMJD2A Tudor inh: 56.2µM

How did COc1cc(Nc2nc3c(S(=O)(=O)c4ccc(C)c(C)c4)nnn3c3ccsc23)cc(OC)c1 do in these assays?
HP1b chromo inh: inactive; BAZ2B inh: inactive; KAT2A inh: inactive; JMJD2A Tudor inh: inconclusive

Results for O=[N+]([O-])c1cccc(C2NCC(c3ccccc3Cl)c3c2[nH]c2ccccc32)c1 (configuration not stated) ?
HP1b chromo inh: inconclusive; PI5P4K alpha inh: inactive; BAZ2B inh: 35µM; PLK1 PBD block: inactive; KAT2A inh: inactive; JMJD2A Tudor inh: inconclusive
